Source: PubChem
Autofluor counter – counter-screen for toxin protease inhibitors: compound fluorescence; compound autofluorescence counterscreen, microsphere flow cytometry; hits give high values; fluorescence intensity (test concentration not listed); AID 624483; 360,000 compounds, 3.1% hits; in the data active = fluorescence intensity above about 16000; inconclusive = no clear call, values can overlap the other calls
Anthrax LF prot – anthrax lethal factor protease inhibition. AID 588501. 360,000 compounds, 0.12% hits. multiplex microsphere protease cleavage assay, LF. P15917. inhibition, % at 10 µM; also: plate controls were buffer without enzyme for full effect and enzyme alone for no effect
BoNT-A LC inh2 – BoNT A light chain protease inhibition. multiplex microsphere protease substrate cleavage, flow cytometry. inhibition, % at 10 µM. 360,000 compounds, 0.17% hits. AID 588499; also: plate controls were buffer without enzyme for full effect and enzyme alone for no effect
BoNT F protease – inhibitors of Botulinum neurotoxin F light chain protease | Multiplex microsphere protease cleavage assay, flow cytometry | 360,000 compounds, 0.22% hits | inhibition, % at 10 µM; in the data active = inhibition above about 35%, passing the limit was not always enough; inconclusive = no clear call, values can overlap the other calls; also: plate controls were buffer without enzyme for full effect and enzyme alone for no effect
An asterisk follows results filed as active; ? = inconclusive. An excerpt weighted towards active compounds, which were near 3.5% of everything screened. Rule as the data show it, unless noted: active = inhibition above about 30%; inconclusive = no clear call, values can overlap the other calls; inactive = below that.

SMILES | Autofluor counter | Anthrax LF prot | BoNT-A LC inh2 | BoNT F protease
CC(C)c1ccc(N(C(=O)c2snc(C(N)=O)c2N)C(C(=O)NC2CCCC2)c2ccncc2)cc1 (stereo not drawn) | 3773 | -1 | -2 | -2
Cc1ccc(C(N)=Nc2ccccc2)cc1 | 3099 | 0 | 2 | 3
CCOC(=O)C1=C(CC)OC(N)=C(C#N)C1c1ccc(OC)cc1OC (stereo not drawn) | 19947* | 1 | ? | 7
OC(CC1CC12c1ccccc1-c1ncccc12)(c1ccccc1)c1ccccc1 (stereo not drawn) | 5889 | -7 | 0 | 2
COc1ccc(NS(=O)(=O)c2cc(NS(=O)(=O)c3cc(C(=O)O)ccc3OC)ccc2C)cc1 | 3687 | -2 | -1 | -3
Cc1ccccc1NC(=O)c1csc2c1CCCC2 | 20804* | -4 | -3 | -4
Cn1c(=O)c2cc(S(=O)(=O)NCCC(=O)NCCc3ccc(Cl)cc3)ccc2n(C)c1=O | 17176* | 0 | -2 | -5
Cc1ccc2nc3c(cc(C(=O)NCC4CCCO4)c(=N)n3CC3CCCO3)c(=O)n2c1 (stereo not drawn) | 3882 | 33* | 1 | 2
Cc1cc(C)c(C)c(S(=O)(=O)N[C@@H](C)C(=O)OCC(=O)NC2CCCC(C)C2C)c1C (stereo partly drawn) | 2926 | -9 | 0 | 0
COc1ccc(N2CCN(C(=O)CSc3nnc(-c4cc5ccccc5cc4O)n3C)CC2)cc1 | 16210* | -11 | 17 | -15
COc1ccc2[nH]c(=O)c(CN(C)C(=O)c3ccncc3)cc2c1 | 20262* | 0 | -2 | -3
CCN(CC)S(=O)(=O)c1ccc(/C=C/C(=O)Nc2ccc(N3CCOCC3)cc2)cc1 | 5113 | -2 | 0 | -9
Cc1c(N(C)S(=O)(=O)c2cc(C(=O)N3CCCC3)ccc2Cl)c(=O)n(-c2ccccc2)n1C | 5373 | -1 | -2 | -1
Cc1cc(=O)oc(C)c1C(=O)NCCN1CCOCC1 | 22773* | -4 | ? | 1
COc1ccc(CCCC(=O)NCC(=O)N/N=C/c2cc(Cl)ccc2OC)cc1 | 6084 | -2 | -2 | -13
O=S(=O)(c1ccc(F)cc1)N(CCO)CC(O)Cn1c2ccccc2c2ccccc21 (stereo not drawn) | 16893* | -5 | -2 | -7
CCCC(C)NC(=O)CSc1nc2ccc(C)cc2[nH]1 (stereo not drawn) | 4091 | -4 | 1 | -3
CC1C(=NO)C(C)C(c2ccccc2)NC1c1ccccc1 (stereo not drawn) | 22855* | -1 | ? | -2
O=C(NCCc1ccccc1)c1ccc(Cl)c(S(=O)(=O)N2CCOCC2)c1 | 3721 | -1 | 1 | -14
CCN(CC)C1=CC2=CC(=C(C#N)C#N)CCC2CC1 (stereo not drawn) | 39639* | 24 | -8 | 62*
Cc1ccc(-c2cnc3c(c2)C(=O)N([C@H](C)CO)C[C@@H](C)[C@@H](CN(C)C(=O)Cc2ccccc2)O3)cc1 | 3617 | -2 | 0 | 2
CCN(CC)C(=O)c1csc(COCCO)n1 | 3297 | -4 | 0 | -1
COc1ccc(OC)c2c(N3CC(C)OC(C)C3)cc(C(F)(F)F)nc12 (stereo not drawn) | 6433 | -6 | -1 | -8
CC1=C(C(=O)OCCc2ccccc2)C(c2ccsc2)NC(=O)N1C (stereo not drawn) | 2188 | -1 | 0 | -2
CCOc1cc(Br)ccc1S(=O)(=O)N1CC(C)OC(C)C1 (stereo not drawn) | 20570* | -1 | 0 | 2
SMILES | Autofluor counter | Anthrax LF prot | BoNT-A LC inh2 | BoNT F protease
O=C(CSc1ncn[nH]1)Nc1c(F)cc(F)cc1Br | 23998* | -1 | ? | -2
COc1ccc(CCNC(=O)C(=O)NCc2ccc(C(C)C)cc2)cc1OC | 24221* | -3 | ? | -5
Cc1ccccc1CN(c1ccc(C(N)=O)cc1)S(C)(=O)=O | 16249* | 3 | 0 | -2
COC(=O)c1ccc(NC(CC(C)C)C(=O)OC)c([N+](=O)[O-])c1 (stereo not drawn) | 2021 | 0 | 0 | 0
Cc1cc(C)cc(OCc2nnc(SCC(=O)c3ccccc3)o2)c1 | 19614* | -2 | ? | -2
CC(C)CC(=O)Nc1cccc(-c2nc3ccccc3o2)c1 | 23031* | 1 | 0 | -2
CCOC(=O)C1CCN(C(=O)c2ccccc2NS(=O)(=O)c2ccc(F)cc2)CC1 | 2597 | -1 | -1 | 0
COc1ccc(CCNC(=O)[C@H](CC(C)C)NC(=O)N2CCn3c2nc2ccccc23)cc1OC | 5585 | -4 | 1 | 0
Cc1ccc(NCCC(=O)c2ccc(Cl)c(Cl)c2)cc1 | 23171* | 0 | ? | -3
COc1cccc(C2=CC(c3ccc(N(C)C)cc3)n3nnnc3N2)c1 (stereo not drawn) | 16376* | -2 | 2 | 5
COc1ccc(-c2noc3c2-c2nc(-c4ccccc4F)sc2CC3)cc1 | 3806 | -7 | 0 | 0
COc1ccc2ccccc2c1CN1CCN(Cc2ccccc2)CC1 | 5884 | -7 | -1 | -6
NC(=O)COC(=O)CCSc1ccc(Cl)cc1 | 3244 | -1 | 0 | 1
Cc1cc(C)c(C#N)c(Nc2ccccc2F)n1 | 4309 | -7 | 0 | 1
CCOc1ccc(NC(=S)/C(=C(\[O-])c2ccc(C)c([N+](=O)[O-])c2)[n+]2ccccc2)cc1 | 4794 | -9 | 9 | -34
Cc1ccccc1NC(=O)COc1coc(CN2CCN(c3ccccc3)CC2)cc1=O | 4694 | 4 | 3 | 5
O=C(Nc1ccc2c(c1)OCO2)C1CCCN(c2nc3ccccc3s2)C1 (stereo not drawn) | 18282* | -3 | 13 | 14
CC(=O)Nc1ccc(C(=O)NNC(=O)CCc2ccccc2)cc1 | 23567* | -2 | -2 | -3
Cc1cc(=O)n2nc(N3CCCC3C(=O)Nc3cccc(Cl)c3C)sc2n1 (stereo not drawn) | 20778* | -5 | -3 | 19
COc1ccc(CNCC(O)(c2ccc(Cl)cc2)c2ccc(Cl)cc2)cc1 | 21174* | -6 | -2 | -16
CCC(=NCc1cccnc1)c1c(O)n(Cc2ccccc2)c(=O)[nH]c1=O | 19069* | -1 | 3 | 2
COc1ccccc1C(=O)N1CCCN(C(=O)c2ccccc2OC)CC1 | 3921 | 1 | 0 | -3
CC(=O)N1CCC(=NNC(=O)c2cc3ccccc3cc2O)CC1 | 4786 | -2 | 0 | 6
Cc1cc(C)cc(N(CC(=O)NC(C)C)C(=O)CCC(=O)Nc2ccccn2)c1 | 3347 | -3 | -4 | ?
COc1ccc2oc(C(=O)OCC(=O)N(CCC#N)c3ccccc3)c(C)c2c1 | 5272 | -1 | 4 | 5
SMILES | Autofluor counter | Anthrax LF prot | BoNT-A LC inh2 | BoNT F protease
FC(F)(F)c1cc(Nc2ccccc2)nc(-c2ccccn2)n1 | 4273 | 1 | -1 | -4
O=C(CNc1ccccc1)N/N=C/c1c(O)ccc2ccccc12 | 3707 | -4 | 6 | 19
CCN(CC)CCOC(=O)c1ccc(NC(=O)C(C)NC(=O)C23CC4CC(CC(C4)C2)C3)cc1 (stereo not drawn) | 2438 | 1 | 0 | 1
O=C(NC12CC3CC(CC(C3)C1)C2)c1cncc(Br)c1 | 3041 | 8 | -1 | -5
S=c1[nH]nc(CSc2nc3ccccc3s2)n1Cc1ccccc1 | 3019 | 1 | 0 | 7
CC(=NNC(=O)c1cccs1)c1ccc2c(c1)OCCO2 | 3052 | -1 | 0 | -5
Cc1cc2n(n1)C(c1ccc3c(c1)OCO3)Nc1ccccc1-2 (stereo not drawn) | 21039* | -2 | 2 | 5
C=CCN1C(=O)C(CC(=O)Nc2ccc(OC)cc2)N(Cc2ccco2)C1=S (stereo not drawn) | 22980* | 1 | ? | -1
